Each compound was assayed on Inhibin beta A chain (activin A) (assay: INHBA (activin A) binders on microarrays, primary screen, biochemical, small-molecule microarray, 635 nm fluorescence scan (AID 1107;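 note: mouse activin A protein probed at 4.33 µg/mL on printed slides; score merges bound-protein fluorescence near 667 nm with spot signal-to-noise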)). Conditions: small-molecule microarray binding, higher = more signal.

| SMILES | composite z-score |
| --- | --- |
| O=C1C[C@@H](O)[C@@H](O)[C@@H]2[C@@H]3C(=O)N(c4ccc(F)cc4F)C(=O)[C@@H]3CC[C@H]12 | 0.148 |
| Cc1cc(C)c(-c2cc([C@H](C)ON=C[C@@H](C)[C@H](OCc3ccccc3)C(C)C)on2)c(C)c1 | 0.874 |
| CCN1C(=O)[C@H]2[C@H]3[C@H](O)[C@H](O)CC(=NOCC=C(C)CCC=C(C)C)[C@@H]3CC[C@H]2C1=O | 1.18 |
| CC(CCC(=O)OC[C@H]1O[C@H](C#Cc2ccccc2)C=C[C@@H]1Oc1ccc(C)cc1)=NOC[C@@H](C)[C@H](OCc1ccccc1)C(C)C | 0.211 |
| CCOC(=O)CCN1C(=O)[C@H]2[C@H]3[C@H](O)[C@H](O)CC(=NO[C@@H]4O[C@H](CO)[C@@H](O)[C@H](O)[C@H]4O)[C@H]3CC[C@H]2C1=O | 0.401 |
| CC1(C)O[C@H]2OC([C@H](O)CON3C(=O)c4ccccc4C3=O)[C@H](O)[C@H]2O1 (stereo not given in full) | -0.582 |
| CC(CCN1CCc2nc(-c3ccccc3)c(-c3ccccc3)cc2C1)=NO[C@H](C)c1cn([C@H](CO)Cc2ccccc2)nn1 | 1.09 |
| CON=C(C)CCN1CCCc2nc(C)c(C)cc21 | 0.912 |
| CC(=O)OC[C@H]1O[C@@H](ON=C(C)CCC(=O)OC[C@H]2O[C@H](C#Cc3ccccc3)C=C[C@@H]2Oc2ccc(C)cc2)[C@H](OC(C)=O)[C@@H](OC(C)=O)[C@@H]1OC(C)=O | -0.0231 |
| CCN1C(=O)[C@H]2[C@H]3[C@H](O)[C@H](O)CC(=NO[C@H](C)c4cn([C@H](CO)Cc5ccccc5)nn4)[C@@H]3CC[C@H]2C1=O | -0.802 |
